# According to ChEMBL document CHEMBL2218924, “A broad activity screen in support of a chemogenomic map for kinase signalling research and drug discovery” (Biochem J, 2013):
# Legend:
# [1] = target: Death-associated protein kinase 1 (Homo sapiens) (UniProt P53355); details: at 10 µM
# [2] = target: Death-associated protein kinase 2 (Homo sapiens) (UniProt Q9UIK4); details: at 1 µM
# [3] = target: T1, Serine/threonine-protein kinase DCLK2 (Homo sapiens) (UniProt Q8N568); details: at 1 µM
# T1 sequence (whole entry): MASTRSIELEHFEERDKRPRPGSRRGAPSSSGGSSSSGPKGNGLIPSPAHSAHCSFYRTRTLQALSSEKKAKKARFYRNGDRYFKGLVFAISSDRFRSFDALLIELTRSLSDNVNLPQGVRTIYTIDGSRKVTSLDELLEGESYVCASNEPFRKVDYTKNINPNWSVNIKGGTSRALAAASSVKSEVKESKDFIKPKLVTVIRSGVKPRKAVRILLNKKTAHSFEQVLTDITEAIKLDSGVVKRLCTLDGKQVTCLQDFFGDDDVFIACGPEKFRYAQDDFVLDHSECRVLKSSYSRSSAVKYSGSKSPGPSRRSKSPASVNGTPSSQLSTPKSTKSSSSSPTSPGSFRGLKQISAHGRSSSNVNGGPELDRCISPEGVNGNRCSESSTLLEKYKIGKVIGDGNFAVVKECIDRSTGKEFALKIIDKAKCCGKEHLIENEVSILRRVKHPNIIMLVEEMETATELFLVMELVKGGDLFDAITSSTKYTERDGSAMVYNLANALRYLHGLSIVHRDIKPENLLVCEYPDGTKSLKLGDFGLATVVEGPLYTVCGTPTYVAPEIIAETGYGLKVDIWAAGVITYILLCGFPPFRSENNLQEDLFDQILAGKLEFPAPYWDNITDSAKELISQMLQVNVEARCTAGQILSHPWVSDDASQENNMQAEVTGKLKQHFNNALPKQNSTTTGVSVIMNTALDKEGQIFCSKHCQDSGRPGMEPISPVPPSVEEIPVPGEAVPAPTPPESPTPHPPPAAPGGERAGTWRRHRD
# [4] = target: T1, Serine/threonine-protein kinase DCLK2 (Homo sapiens); details: at 10 µM
# [5] = target: T2, Serine/threonine-protein kinase 17A (Homo sapiens) (UniProt Q9UEE5); details: at 10 µM
# T2 sequence (whole entry): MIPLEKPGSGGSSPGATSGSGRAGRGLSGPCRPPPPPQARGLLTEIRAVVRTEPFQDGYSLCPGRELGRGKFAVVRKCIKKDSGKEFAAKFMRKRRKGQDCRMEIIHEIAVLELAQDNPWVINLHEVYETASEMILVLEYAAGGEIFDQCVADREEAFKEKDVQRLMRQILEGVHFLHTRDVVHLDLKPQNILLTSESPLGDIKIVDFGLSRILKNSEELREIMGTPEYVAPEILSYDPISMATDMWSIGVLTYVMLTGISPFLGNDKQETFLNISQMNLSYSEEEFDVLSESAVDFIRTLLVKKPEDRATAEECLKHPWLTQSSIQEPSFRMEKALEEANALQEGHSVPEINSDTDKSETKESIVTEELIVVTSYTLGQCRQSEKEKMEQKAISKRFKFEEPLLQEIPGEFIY
# [6] = target: T3, Dual specificity tyrosine-phosphorylation-regulated kinase 2 (Homo sapiens) (UniProt Q92630); details: at 1 µM
# T3 sequence (whole entry): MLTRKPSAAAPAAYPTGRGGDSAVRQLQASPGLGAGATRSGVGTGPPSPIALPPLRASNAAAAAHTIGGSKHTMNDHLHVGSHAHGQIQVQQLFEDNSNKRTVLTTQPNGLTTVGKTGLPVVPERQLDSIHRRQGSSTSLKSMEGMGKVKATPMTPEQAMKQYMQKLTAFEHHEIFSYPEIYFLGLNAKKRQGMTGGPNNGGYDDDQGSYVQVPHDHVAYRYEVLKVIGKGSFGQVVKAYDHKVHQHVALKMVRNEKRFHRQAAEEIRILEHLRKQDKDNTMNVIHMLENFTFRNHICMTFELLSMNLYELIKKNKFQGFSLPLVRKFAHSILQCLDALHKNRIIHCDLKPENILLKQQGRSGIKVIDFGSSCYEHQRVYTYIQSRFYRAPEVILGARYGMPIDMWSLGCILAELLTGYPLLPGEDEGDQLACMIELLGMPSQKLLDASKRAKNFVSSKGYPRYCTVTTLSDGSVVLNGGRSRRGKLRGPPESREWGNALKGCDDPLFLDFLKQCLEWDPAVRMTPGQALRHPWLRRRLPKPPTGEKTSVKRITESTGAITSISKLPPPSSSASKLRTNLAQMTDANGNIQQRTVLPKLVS
# [7] = target: T3, Dual specificity tyrosine-phosphorylation-regulated kinase 2 (Homo sapiens); details: at 10 µM
# [8] = target: T4, Ephrin type-A receptor 1 (Homo sapiens) (UniProt P21709); details: at 1 µM
# T4 sequence (whole entry): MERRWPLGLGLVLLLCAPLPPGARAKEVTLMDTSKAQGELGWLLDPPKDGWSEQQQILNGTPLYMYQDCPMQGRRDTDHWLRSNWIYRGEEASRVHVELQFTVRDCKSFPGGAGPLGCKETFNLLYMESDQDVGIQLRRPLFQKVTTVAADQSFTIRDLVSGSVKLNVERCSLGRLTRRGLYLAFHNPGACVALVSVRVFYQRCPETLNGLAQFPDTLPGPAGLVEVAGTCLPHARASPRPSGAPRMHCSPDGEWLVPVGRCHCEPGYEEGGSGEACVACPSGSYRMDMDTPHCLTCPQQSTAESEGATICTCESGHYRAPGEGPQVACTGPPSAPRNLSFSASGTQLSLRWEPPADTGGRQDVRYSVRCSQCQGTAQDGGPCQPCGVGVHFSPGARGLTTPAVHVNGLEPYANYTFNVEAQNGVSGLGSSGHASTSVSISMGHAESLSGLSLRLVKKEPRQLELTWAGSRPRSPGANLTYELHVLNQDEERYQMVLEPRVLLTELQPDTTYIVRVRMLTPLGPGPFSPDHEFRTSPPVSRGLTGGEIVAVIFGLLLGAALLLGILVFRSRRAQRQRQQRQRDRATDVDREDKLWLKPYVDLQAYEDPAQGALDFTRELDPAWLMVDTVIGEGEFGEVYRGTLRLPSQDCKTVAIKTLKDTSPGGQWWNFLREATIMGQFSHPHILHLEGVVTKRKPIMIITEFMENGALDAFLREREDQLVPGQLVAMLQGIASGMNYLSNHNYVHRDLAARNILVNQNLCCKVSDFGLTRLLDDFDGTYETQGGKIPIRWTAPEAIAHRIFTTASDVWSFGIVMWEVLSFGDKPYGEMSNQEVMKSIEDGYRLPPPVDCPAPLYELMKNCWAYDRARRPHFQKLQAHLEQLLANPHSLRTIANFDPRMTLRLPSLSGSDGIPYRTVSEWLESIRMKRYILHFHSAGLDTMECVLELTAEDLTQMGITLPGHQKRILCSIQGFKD
# [9] = target: T4, Ephrin type-A receptor 1 (Homo sapiens); details: at 10 µM
# [10] = target: T5, Ephrin type-A receptor 3 (Homo sapiens) (UniProt P29320); details: at 1 µM
# T5 sequence (whole entry): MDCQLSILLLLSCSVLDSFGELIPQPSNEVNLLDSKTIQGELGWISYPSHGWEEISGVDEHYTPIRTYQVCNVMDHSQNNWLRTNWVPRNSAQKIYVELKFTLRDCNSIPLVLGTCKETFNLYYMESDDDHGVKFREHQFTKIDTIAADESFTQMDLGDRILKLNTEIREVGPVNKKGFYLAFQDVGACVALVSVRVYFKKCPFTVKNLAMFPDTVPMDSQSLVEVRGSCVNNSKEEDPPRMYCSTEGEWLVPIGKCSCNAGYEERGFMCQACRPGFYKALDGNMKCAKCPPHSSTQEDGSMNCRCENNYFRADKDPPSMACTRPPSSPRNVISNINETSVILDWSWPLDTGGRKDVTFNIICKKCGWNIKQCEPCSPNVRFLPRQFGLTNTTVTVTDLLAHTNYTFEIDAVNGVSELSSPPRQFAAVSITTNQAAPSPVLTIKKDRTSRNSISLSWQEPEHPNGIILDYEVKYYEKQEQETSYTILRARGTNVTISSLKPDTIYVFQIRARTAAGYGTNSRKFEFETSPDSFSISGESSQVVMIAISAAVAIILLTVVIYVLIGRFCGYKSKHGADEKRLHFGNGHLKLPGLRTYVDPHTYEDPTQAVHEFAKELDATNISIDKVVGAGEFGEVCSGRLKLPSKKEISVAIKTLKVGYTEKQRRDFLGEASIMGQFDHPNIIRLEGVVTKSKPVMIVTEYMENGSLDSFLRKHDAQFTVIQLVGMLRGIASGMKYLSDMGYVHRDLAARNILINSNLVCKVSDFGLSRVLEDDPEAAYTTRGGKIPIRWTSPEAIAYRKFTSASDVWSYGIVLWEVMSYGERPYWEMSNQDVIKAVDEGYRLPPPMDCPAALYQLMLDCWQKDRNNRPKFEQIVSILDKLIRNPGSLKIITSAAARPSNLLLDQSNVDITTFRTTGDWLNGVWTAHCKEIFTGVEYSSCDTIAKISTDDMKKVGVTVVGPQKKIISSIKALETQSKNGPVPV
# [11] = target: Death-associated protein kinase 2 (Homo sapiens) (UniProt Q9UIK4); details: at 10 µM
# [12] = target: T6, Discoidin domain-containing receptor 2 (Homo sapiens) (UniProt Q16832); details: at 1 µM
# T6 sequence (whole entry): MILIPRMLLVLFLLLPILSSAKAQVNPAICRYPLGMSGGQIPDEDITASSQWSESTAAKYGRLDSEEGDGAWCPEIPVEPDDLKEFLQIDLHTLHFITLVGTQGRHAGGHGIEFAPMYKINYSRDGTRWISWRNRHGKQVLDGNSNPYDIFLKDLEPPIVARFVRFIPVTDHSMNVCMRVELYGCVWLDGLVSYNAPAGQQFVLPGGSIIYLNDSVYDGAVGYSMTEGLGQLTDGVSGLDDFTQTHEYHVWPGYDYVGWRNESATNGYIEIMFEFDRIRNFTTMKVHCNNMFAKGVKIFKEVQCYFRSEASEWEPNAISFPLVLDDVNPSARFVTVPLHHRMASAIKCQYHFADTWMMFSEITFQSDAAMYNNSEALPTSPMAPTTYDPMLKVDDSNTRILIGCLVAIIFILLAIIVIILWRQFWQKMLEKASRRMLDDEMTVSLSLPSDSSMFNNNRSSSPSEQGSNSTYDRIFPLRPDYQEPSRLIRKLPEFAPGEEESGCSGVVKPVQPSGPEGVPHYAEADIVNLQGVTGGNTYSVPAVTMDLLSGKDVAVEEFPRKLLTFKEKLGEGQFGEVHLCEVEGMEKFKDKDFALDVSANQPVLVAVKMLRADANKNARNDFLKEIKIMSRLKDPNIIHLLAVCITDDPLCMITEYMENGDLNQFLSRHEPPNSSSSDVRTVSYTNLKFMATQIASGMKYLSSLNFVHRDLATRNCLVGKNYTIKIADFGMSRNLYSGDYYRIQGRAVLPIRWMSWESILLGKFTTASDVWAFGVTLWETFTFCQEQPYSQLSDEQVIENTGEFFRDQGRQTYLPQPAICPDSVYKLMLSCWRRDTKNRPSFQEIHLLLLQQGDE
# [13] = target: T6, Discoidin domain-containing receptor 2 (Homo sapiens); details: at 10 µM
# [14] = target: Ephrin type-A receptor 2 (Homo sapiens) (UniProt P29317); details: at 1 µM
# Sequence of Ephrin type-A receptor 2 (Homo sapiens) (P29317 whole entry): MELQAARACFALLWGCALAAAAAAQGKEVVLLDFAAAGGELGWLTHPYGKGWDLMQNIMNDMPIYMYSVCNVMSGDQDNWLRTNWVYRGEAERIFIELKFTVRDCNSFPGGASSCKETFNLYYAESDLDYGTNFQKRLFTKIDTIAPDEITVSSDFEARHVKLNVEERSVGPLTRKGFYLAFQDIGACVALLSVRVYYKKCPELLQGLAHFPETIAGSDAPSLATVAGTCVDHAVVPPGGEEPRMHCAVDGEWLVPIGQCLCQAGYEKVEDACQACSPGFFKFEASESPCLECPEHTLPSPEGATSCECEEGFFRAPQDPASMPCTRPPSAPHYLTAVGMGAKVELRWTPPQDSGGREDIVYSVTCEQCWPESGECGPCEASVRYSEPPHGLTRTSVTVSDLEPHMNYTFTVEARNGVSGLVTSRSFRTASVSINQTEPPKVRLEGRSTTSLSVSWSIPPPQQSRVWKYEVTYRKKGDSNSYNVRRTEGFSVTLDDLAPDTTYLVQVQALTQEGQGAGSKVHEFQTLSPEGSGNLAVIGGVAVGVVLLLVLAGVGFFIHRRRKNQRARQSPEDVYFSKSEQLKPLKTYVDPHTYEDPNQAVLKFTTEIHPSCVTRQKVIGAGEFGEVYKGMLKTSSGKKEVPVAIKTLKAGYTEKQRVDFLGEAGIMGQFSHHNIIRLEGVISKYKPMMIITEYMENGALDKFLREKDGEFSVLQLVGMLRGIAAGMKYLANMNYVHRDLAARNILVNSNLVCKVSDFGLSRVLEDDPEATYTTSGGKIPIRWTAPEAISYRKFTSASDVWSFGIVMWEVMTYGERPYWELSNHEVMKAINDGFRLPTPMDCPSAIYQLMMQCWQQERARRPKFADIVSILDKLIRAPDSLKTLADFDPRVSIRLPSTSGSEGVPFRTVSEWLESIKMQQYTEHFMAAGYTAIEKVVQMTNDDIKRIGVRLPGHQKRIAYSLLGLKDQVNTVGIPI
# [15] = target: T7, Myotonin-protein kinase (Homo sapiens) (UniProt Q09013); details: at 1 µM
# T7 sequence (whole entry): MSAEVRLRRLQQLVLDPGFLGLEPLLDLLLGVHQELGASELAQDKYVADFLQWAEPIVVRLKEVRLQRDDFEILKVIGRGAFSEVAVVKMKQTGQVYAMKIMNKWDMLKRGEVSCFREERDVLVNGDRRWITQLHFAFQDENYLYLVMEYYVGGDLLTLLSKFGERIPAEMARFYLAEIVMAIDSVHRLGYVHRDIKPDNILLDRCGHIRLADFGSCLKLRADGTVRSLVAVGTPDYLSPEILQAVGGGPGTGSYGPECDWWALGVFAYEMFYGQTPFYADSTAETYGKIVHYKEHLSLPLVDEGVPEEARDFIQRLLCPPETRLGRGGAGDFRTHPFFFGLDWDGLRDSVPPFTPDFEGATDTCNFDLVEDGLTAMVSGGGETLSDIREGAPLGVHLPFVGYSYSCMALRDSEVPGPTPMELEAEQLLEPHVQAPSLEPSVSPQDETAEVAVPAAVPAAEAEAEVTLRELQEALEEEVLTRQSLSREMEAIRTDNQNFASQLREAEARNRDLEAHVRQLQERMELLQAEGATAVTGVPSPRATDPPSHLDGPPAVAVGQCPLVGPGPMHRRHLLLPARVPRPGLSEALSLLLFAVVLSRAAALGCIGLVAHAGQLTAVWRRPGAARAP
# [16] = target: T7, Myotonin-protein kinase (Homo sapiens); details: at 10 µM
# [17] = target: T2, Serine/threonine-protein kinase 17A (Homo sapiens); details: at 1 µM
# [18] = target: Ephrin type-A receptor 2 (Homo sapiens) (UniProt P29317); details: at 10 µM
# Sequence of Death-associated protein kinase 2 (Homo sapiens) (Q9UIK4 whole entry, looked up, the tested form may be a part): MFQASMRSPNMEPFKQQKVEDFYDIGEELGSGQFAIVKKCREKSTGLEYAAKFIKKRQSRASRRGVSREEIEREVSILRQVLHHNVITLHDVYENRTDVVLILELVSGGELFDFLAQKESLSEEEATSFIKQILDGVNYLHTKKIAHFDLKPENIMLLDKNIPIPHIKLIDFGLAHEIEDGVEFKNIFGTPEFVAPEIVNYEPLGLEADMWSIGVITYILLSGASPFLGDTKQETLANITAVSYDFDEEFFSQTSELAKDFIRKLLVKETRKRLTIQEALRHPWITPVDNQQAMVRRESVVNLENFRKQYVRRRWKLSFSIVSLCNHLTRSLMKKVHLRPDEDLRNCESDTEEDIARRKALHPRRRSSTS
# Sequence of Death-associated protein kinase 1 (Homo sapiens) (P53355 whole entry, looked up): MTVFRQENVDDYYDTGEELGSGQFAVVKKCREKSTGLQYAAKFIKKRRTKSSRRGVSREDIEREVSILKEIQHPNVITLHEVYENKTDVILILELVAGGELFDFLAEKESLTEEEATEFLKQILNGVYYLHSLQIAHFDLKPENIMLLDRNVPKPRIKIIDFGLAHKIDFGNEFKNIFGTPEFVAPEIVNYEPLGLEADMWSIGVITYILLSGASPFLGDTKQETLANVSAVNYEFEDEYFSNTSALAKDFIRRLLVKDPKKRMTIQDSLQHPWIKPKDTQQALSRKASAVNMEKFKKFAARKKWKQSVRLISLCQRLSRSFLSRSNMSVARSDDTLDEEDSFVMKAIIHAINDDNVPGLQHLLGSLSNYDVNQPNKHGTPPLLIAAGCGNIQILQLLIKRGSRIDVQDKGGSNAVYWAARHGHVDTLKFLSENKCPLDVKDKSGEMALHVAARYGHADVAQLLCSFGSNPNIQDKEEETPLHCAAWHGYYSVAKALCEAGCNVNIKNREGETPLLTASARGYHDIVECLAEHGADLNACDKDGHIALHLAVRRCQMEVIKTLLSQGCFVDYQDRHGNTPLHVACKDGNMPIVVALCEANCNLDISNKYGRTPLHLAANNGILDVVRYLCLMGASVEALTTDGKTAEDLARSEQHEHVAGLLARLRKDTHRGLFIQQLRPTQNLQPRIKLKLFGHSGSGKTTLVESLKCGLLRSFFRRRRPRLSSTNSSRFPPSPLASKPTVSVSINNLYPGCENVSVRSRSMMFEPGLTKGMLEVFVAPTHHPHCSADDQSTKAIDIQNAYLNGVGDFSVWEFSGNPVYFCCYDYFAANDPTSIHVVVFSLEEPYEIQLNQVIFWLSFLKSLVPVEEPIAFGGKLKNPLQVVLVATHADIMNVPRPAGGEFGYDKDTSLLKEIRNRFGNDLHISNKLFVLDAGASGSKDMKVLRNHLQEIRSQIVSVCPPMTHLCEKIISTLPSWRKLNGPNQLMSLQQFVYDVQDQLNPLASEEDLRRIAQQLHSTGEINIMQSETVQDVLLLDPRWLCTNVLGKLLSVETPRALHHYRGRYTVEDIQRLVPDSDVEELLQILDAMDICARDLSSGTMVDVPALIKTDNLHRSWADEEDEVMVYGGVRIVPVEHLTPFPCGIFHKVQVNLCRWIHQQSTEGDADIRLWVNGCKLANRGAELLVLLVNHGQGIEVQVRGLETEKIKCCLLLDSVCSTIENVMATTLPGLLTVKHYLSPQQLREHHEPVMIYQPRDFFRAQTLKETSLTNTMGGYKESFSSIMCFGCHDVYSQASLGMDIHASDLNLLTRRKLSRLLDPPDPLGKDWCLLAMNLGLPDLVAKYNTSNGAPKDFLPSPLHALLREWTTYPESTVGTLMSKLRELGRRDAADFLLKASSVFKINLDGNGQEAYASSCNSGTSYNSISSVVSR
Compound,residual activity [1],residual activity [2],residual activity [3],residual activity [4],residual activity [5],residual activity [6],residual activity [7],residual activity [8],residual activity [9],residual activity [10],residual activity [11],residual activity [12],residual activity [13],residual activity [14],residual activity [15],residual activity [16],residual activity [17],residual activity [18]
Nc1ncnc2c1cnn2-c1ccccc1,86%,95%,71%,69%,68%,85%,44%,85%,88%,100%,,,,,,,,
CSc1nc(-c2ccc(F)cc2)c(-c2ccnc(NC(C)c3ccccc3)c2)[nH]1 (stereo not given),96%,101%,137%,100%,72%,,86%,101%,78%,,95%,98%,93%,87%,,,,
CC(C)(C)n1nc(Cc2cccc3ccccc23)c2c(N)ncnc21,88%,96%,85%,107%,103%,109%,99%,7%,-1%,63%,106%,75%,29%,33%,108%,119%,120%,1%
